Bioassay records deposited in PubChem BioAssay by several laboratories.
esBAF inh: inhibitors of esBAF chromatin remodeling in mouse ES cells; Bmi1-luciferase knock-in reporter, 24 h; 100% = twice the neutral-well signal; reporter increase, % at 12.5 µM; 350,000 tested, 2% active; AID 602393; in the data active means activation above about 40%; inconclusive means no clear call, values can overlap the other calls;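 further: 0% = median of the plate's neutral control wells and 100% = double that signal; a rise in the Bmi1 reporter signal indicates esBAF inhibition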
Wnt act: activators of Wnt/beta-catenin signaling; Wnt/beta-catenin reporter cell assay, activator, plate reader; activation, % at 9.35 µM; 300,000 tested, 1.2% active; AID 743398; in the data active means activation above about 30%, passing the limit was not always enough; inconclusive means no clear call, values can overlap the other calls;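 further: 0% = neutral control wells and 100% = positive control wells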
MITF TRPM1 HTS: increases MITF-driven TRPM1 promoter luciferase signal | 300,000 tested, 0.75% active | AID 588334 | SK-MEL-5 TRPM1-promoter luciferase, 24 h; % of positive control, neutral wells = 0 | activation, % at 12.5 µM;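 active means mean activation of at least 80% with every replicate also reaching 80%; inconclusive means mean reaches 80% but some replicate falls short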;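 further: 0% = neutral control wells and 100% = parthenolide positive control wells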
GAA850 FXN act: frataxin GAA850 promoter activation; AID 540364; HEK293 lucGAA850 FXN promoter luciferase reporter, 24 h; percent of 10 µM SAHA response; activation, % at 6 µM; 360,000 tested, 0.56% active;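 active means activation above the average of all compounds screened plus 3 SD, cutoff fixed separately per campaign, cut at about 7.5% in these data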;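 further: 0% = DMSO wells and 100% = 10 µM SAHA wells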
Numbers without * were called inactive; ? = inconclusive; / = no result shown. The list is not random: actives were taken first. Their share in the collection is about 2.8%.

SMILES	esBAF inh	Wnt act	MITF TRPM1 HTS	GAA850 FXN act
CC(=O)Nc1ccc(N=NC2C(=O)N(C(N)=S)N=C2C)cc1 (centres undefined)	2	1	5	3
Cc1noc(C)c1NC(=O)N(C)C[C@@H]1Oc2ccc(NC(=O)CCC(F)(F)F)cc2C(=O)N([C@H](C)CO)C[C@@H]1C	-3	/	/	/
CN(C)C(=O)c1ccc(-c2ccc3c(c2)[C@H]2[C@H](CCN2C(=O)c2ccccn2)[C@H](CO)N3)cc1	-3	/	/	/
Cc1cc(O)ccc1Nc1nc(-c2cccnc2)cs1	33	17	/	3
CCN(CC)c1ccc(/C=N/NC(=O)c2ccc(Br)o2)cc1	/	0	116*	1
COc1cccc(NC(=O)COC(=O)c2c(F)cccc2F)c1	/	/	-11	3
COc1ccc(-c2csc(N(CC3CCCO3)C(=O)c3ccc(C)cc3)n2)cc1 (centres undefined)	-34	38*	/	-1
O=C(C[C@@H]1C[C@@H]2c3cc(NC(=O)Cc4ccncc4)ccc3O[C@@H]2[C@H](CO)O1)NCC1CC1	-1	/	/	/
COc1cccc(-c2nc(-c3ccncc3)no2)c1	/	35*	27	5
CC(=Nc1ccc(O)cc1)c1sc2ccccc2c1O	/	/	75	3
CCN(CC(=O)Nc1ccc2c(c1)OCCO2)C(=O)c1ccc(C(F)(F)F)cc1	/	-2	107*	3
CC=Cc1ccc2n(c1=O)C[C@@H]1[C@@H](CO)[C@H](C(=O)NCCC)[C@H]2N1C(=O)Nc1cc(F)ccc1F (mixture of isomers)	0	/	/	/
COc1ccc(NC(=O)Nc2ccc3c(c2)CC(=O)N([C@@H](C)CO)C[C@@H](C)[C@H](CN(C)Cc2ccc(C(=O)O)cc2)O3)cc1	5	/	/	/
C[C@@H]1CN([C@@H](C)CO)C(=O)c2cc(NC(=O)C3CCCCC3)ccc2O[C@@H]1CN(C)Cc1ccccc1	2	/	/	/
Cc1ccccc1OCc1nc(-c2ccc(NC(=O)c3cccs3)cc2)no1	/	29	57	4
O=C(CCc1ccccc1)c1ccc2c(c1)OCCCO2	76*	/	122*	2
C[C@]1(C(=O)NCCCNc2ncc(C(F)(F)F)cc2Cl)C=C[C@@H](Cc2ccccc2)N1C(=O)c1ccccc1	3	/	-2	0
CC(C)C#Cc1cnc2c(c1)C(=O)N([C@@H](C)CO)C[C@@H](C)[C@H](CN(C)C(=O)c1cccc(F)c1)O2	-4	/	/	/
O=C(O)CC(C(=O)O)n1nc(-c2ccccc2)cc1-c1ccccc1 (centres undefined)	58*	/	3	7
Cc1ccc(-c2cc(C(=O)NCc3ccco3)no2)cc1	27	23	98*	2
CC(=O)Nc1sc2c(c1-c1nc3ccccc3s1)CN(C(C)C)CC2	-82	58*	-62	23*
CCOc1ccc2oc(C(=O)Nc3cc(C)ccn3)c(C)c2c1	6	42*	?	3
O=C1NC(c2ccccc2Br)=N/C1=C\c1ccco1	/	70*	46	5
CC(C)[C@H](NC(=O)N1CC(=O)Nc2ccccc21)C(=O)N[C@H](C(=O)O)c1ccccc1	-6	-1	3	0
COc1ccc(NC(=O)CN(C)C(=O)c2ccc3c(c2)CC(c2ccccc2)OC3=O)cc1 (centres undefined)	6	-1	/	-1
SMILES	esBAF inh	Wnt act	MITF TRPM1 HTS	GAA850 FXN act
O=C(CN(C(=O)Cn1nnc(-c2ccc(F)cc2)n1)c1ccc(F)c(Cl)c1)NCC1CCCO1 (centres undefined)	/	41*	9	-1
C[C@@H]1CCCCO[C@H](CN(C)S(C)(=O)=O)[C@@H](C)CN([C@@H](C)CO)C(=O)c2cc(NS(=O)(=O)c3ccccc3)ccc2O1	-5	/	/	/
Cc1noc(C)c1NC(=O)N[C@@H]1CC[C@H](CCNC(=O)C2CCCCC2)O[C@H]1CO	-4	/	/	/
COc1ccccc1Cc1c(-c2ccccc2)nc2ccc(Br)cn12	52*	1	/	/
Cc1cc(C)cc(C(=O)Nc2nc3ccccc3[nH]2)c1	80*	14	49	2
C/C=C/c1ccc2c(c1)O[C@H](CN(C)C(=O)CC)[C@@H](C)CN([C@H](C)CO)S2(=O)=O	2	/	/	/
CN(C)C(=O)C[C@H]1CC[C@@H]2[C@H](COc3ccc(NC(=O)Nc4cccc(Cl)c4)cc3C(=O)N2C)O1	1	/	/	/
O=C(NCCc1ccccc1)c1n[nH]c2ccccc12	24	52*	63	4
O=C(COc1ccc2cc(Br)ccc2c1)N1CCOCC1	48*	28	/	1
O=C(NCCOc1ccccc1)c1ccc2c(c1)OCO2	-70	/	-56	-8
COc1ccc(NC(=O)Nc2ccc3c(c2)C(=O)N([C@H](C)CO)C[C@H](C)[C@@H](CN(C)S(=O)(=O)c2c(C)noc2C)OCCCC[C@@H](C)O3)cc1	-3	/	/	/
O=C(Nc1sc2c(c1C(=O)O)CCCC2)c1cccc(Cl)c1	73*	26	3	1
CCCNC(=O)[C@H]1[C@H](CO)[C@H]2Cn3c(cccc3=O)[C@H]2N1C(=O)C1CCCC1	-4	/	/	/
O=c1ccn(-c2cccc(C(F)(F)F)c2)nc1-c1ccn(-c2cccc(Cl)c2)n1	-1	/	-9	11*
COc1ccc(NC(=O)c2cc3ccccc3o2)cn1	68*	43*	104*	3
CCCN1C[C@H](C)[C@@H](OC)CN(C)C(=O)c2cc(NC(=O)COC)ccc2OC[C@@H]1C	-3	/	/	/
COc1ccccc1NC(=O)N1CC[C@@H]2[C@H]1c1cc(-c3ccc(F)cc3)ccc1N(C)[C@@H]2CO	-3	/	/	/
COc1ccc(/C=C/C(=O)c2cc3c(cc2N)OCO3)cc1	/	52*	57	6
O=C(COc1ccc(Cl)cc1)Nc1cccc(-c2ccc(N3CCOCC3)nn2)c1	-38	30	71	3
COc1ccc(/C=C/C(=O)c2ccccc2)cc1Cn1nnc2ccccc21	/	43*	-6	-3
Oc1c(C(c2ccccn2)N2CCC(Cc3ccccc3)CC2)cc(Cl)c2cccnc12 (centres undefined)	/	204*	/	/
Cc1ccc2oc(-c3cccc(NC(=O)c4ccc(Br)o4)c3)nc2c1	65*	/	17	6
COc1ccc(C2=NN(C(=O)CN3CCCCC3)C(c3ccc(C)cc3)C2)cc1 (centres undefined)	-1	-1	-2	0
NS(=O)(=O)c1ccc2nc(NC(=O)Nc3ccccc3F)sc2c1	12	43*	68	6
N#Cc1ccc(C(=O)NC2=NCCS2)cc1	48*	13	62	3
SMILES	esBAF inh	Wnt act	MITF TRPM1 HTS	GAA850 FXN act
CC(=O)c1cccc(OCc2cc(C(=O)N(C)CCc3cnn(C)c3)no2)c1	/	3	5	2
O=Cc1ccc(OCc2ccccn2)cc1	12	12	74	4
Cc1ccc(NC(=O)Nc2ccc3c(c2)CCC3)cc1	/	2	?	5
Cc1nnc(SCc2ccc(F)cc2Cl)s1	50*	/	72	6
O=c1oc2ccccc2c(Nc2ccc(F)cc2)c1[N+](=O)[O-]	/	0	-14	1
CN1CCCC1CCNc1ccc2oc3ccccc3c(=O)c2c1 (centres undefined)	/	3	/	/
Cn1cnc2c1c(=O)n(Cc1cccc(Br)c1)c(=O)n2C	4	2	/	0
